Among the data in PubChem BioAssay AID720700 (The Scripps Research Institute Molecular Screening Center, 2013) are inhibition values, retold here.

In all, about 370,000 compounds went through this assay and about 3,100 (0.84%) were called active. Only a selection was taken, and actives are over-represented in it overall. Unmarked numbers belong to inactive results. Rule as the data show it: active = inhibition above about 9.5%; inactive = the rest.

Sequence of 1-phosphatidylinositol 4,5-bisphosphate phosphodiesterase gamma-1 (Homo sapiens) (P19174 whole entry, looked up): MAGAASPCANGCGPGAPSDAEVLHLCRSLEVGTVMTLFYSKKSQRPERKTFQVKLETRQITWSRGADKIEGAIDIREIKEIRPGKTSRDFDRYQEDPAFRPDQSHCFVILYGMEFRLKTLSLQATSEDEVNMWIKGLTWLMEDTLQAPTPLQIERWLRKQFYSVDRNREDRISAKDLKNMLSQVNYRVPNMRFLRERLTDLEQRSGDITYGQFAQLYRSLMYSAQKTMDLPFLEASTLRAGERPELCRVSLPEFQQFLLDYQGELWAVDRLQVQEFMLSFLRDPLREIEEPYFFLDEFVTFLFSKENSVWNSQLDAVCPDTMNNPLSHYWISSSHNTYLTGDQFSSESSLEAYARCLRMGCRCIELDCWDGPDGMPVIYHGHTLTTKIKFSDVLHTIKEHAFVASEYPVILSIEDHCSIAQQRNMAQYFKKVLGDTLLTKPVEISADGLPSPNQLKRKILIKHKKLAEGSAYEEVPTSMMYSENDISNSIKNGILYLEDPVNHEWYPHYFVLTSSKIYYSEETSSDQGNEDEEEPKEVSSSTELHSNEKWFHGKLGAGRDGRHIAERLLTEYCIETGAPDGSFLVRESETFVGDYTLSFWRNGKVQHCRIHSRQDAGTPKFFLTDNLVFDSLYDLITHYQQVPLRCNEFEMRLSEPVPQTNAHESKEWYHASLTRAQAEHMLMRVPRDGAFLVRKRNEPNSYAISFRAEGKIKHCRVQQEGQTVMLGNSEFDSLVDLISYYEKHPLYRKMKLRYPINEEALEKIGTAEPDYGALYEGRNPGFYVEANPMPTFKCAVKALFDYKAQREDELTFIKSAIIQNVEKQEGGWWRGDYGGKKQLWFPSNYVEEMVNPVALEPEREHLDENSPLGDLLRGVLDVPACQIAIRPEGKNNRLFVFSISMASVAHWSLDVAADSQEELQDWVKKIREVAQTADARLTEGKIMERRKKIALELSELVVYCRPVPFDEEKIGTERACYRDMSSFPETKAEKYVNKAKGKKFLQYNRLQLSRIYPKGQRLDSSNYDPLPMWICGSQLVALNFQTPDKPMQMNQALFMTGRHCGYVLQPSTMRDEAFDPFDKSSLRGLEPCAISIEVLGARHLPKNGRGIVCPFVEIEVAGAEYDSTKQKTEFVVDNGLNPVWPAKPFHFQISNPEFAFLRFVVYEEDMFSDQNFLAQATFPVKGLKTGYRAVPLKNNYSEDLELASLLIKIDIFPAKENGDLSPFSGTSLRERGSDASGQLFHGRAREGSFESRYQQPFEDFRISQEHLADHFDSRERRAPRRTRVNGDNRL

This test addresses 1-phosphatidylinositol 4,5-bisphosphate phosphodiesterase gamma-1 (Homo sapiens) (UniProt P19174). Briefly: blockers of human PLCG1 activity – biochemical, fluorescence, purified enzyme, primary screen (AID 720700). The following applies: purified PLC-gamma1, fluorogenic substrate, at 12.2 µM, active compounds read high.
Usually inhibition stands for the relative decrease from the control value, in per cent. Take `O=C1CC(c2ccc3c(c2)OCO3)N=C2N(CC3CC3)C/C(=C/c3ccccc3)N12` (stereo not given): the inhibition is -5.26%.

As to `O=C1NC2(CCCCC2)N=C1c1ccccc1`, the inhibition was 10.4% (active). The result for `CCOC(=O)[C@]12CCCC3=C1N(CCC3)C(=O)[C@@H](CC(=O)NCc1cccs1)C2` reads -0.59%; that for `COc1ccc(C(=O)Nc2c(N)nc(SCC(=O)Nc3ccc(C(C)=O)cc3)[nH]c2=O)cc1`, -0.47%.

For `Cc1ccc(-n2c(SCC(=O)Nc3ccc(S(=O)(=O)Nc4nccs4)cc3)nnc2-c2cccnc2)cc1`, the inhibition is 6.23%. As to `CN(C)c1ccc(/C=C2\NC(=S)N(Cc3ccccc3)C2=O)cc1`, the inhibition is -48.2%. Take `COC(=O)[C@]12C[C@H](CC(=O)NCC34CC5CC(CC(C5)C3)C4)C(=O)N(Cc3ccc(Cl)cc3Cl)C1=C[C@H](COCc1ccccc1)O[C@@H]2C`: the inhibition is -0.03%. For the compound `COc1cc(OC)nc(S(C)(=O)=O)n1`, the inhibition was 16.5% (active).

As for `CCc1c(C)nc(N2CCN(Cc3ccccc3)CC2)[nH]c1=O`, the inhibition was -1.09%. The result for `Cc1ccc(CCN2CC(C(=O)NCCc3ccccc3)CC2=O)cc1` (stereo not given) reads 7.32%. Consider `Cc1cc(C)c(NC(=O)CN2CCCCCC2)c(C)c1`, for which the inhibition was 4.73%. The same measure for `Cc1ccc(N2CC(C(=O)NCCS(=O)(=O)N3CCN(c4ccccc4)CC3)CC2=O)cc1` (stereo not given): 10.4% (active); for `C=C(C)C#CC(Cc1ccccc1)NCC1CC1` (stereo not given): 0.45%; for `CCN(CC)Cc1csc2ccc(Br)cc12`: 9.63% (active). As for `O=C(CCCCCN1C(=O)C2C3C=CC(C3)C2C1=O)Nc1ccccn1` (stereo not given), the inhibition is 1.47%. Take `COCCCN(C(=S)Nc1c(C)cc(C)cc1C)C(C)c1ccncc1` (stereo not given): the inhibition is 12.6% (active). The same measure for `CCN(CC)Cc1cc(C(C)=O)ccc1O`: 3.56%.

`COc1ccc(Cn2cc(CN3[C@@H](CC(C)C)COc4cc(Br)ccc4S3(=O)=O)nn2)cc1`: the inhibition is 3.87%.

In the case of `Cc1nc(-c2ccc(F)cc2)c(CC(=O)Nc2cc(S(=O)(=O)N3CCCCC3)ccc2C)s1`, the inhibition was 0.89%.

`COc1ccc(-n2c(COc3ccccc3)nnc2SCC(=O)Nc2ccc3c(c2)OCO3)cc1`: the inhibition was -1.32%. The result for `C=CCN(C)CC#Cc1ccccc1` reads 1.26%. Regarding `COC(=O)CC1CCc2cc(C)cc(C(CC(C)C)NC(=O)[C@H](CC(C)C)NC(=O)OCc3ccccc3)c2O1` (stereo not given in full), the inhibition was -1.26%. The same measure for `CC(=O)O[C@@]1(C(C)=O)CCC2[C@H]3C=C(C)C4=CC(=O)CC[C@@]4(C)C3CC[C@]21C` (stereo not given in full): -2.78%; for `COC(=O)[C@]12C[C@H](CC(=O)NCc3ccccc3)C(=O)N(CCC3=CCCCC3)C1=C[C@H](C(C)C)O[C@@H]2C1CC1`: 4.87%. As to `NC1=CC(=O)C(=O)c2cccnc21`, the inhibition was 11.2% (active). The result for `O=C(OCC#CCSc1nnc(-c2ccco2)o1)c1ccc(F)cc1` reads -0.72%; that for `COc1cccc(/C=C2\CC3(OC(C)=O)CCCN2C3)c1` (stereo not given), -1.03%; that for `O=[N+]([O-])c1cc(S(=O)(=O)N2CCCC2)ccc1NN=C1CCCC1`, 7.15%. The result for `O=C1[C@H]2[C@@H](c3ccc(Cl)cc3)N3C(=O)N(c4cccc(F)c4)C(=O)[C@@]3(Cc3ccccc3)[C@H]2C(=O)N1C1CCCCC1` reads -2.34%; that for `COc1ccc(NC(=O)CN2C(=O)C(c3ccccc3)=NC23CCCCCC3)cc1OC`, 1.88%. With `CC(c1c[nH]c2ccccc12)c1c(-c2ccccc2)n(C)c2ccccc12` (stereo not given), the inhibition is -4.35%. As to `O=C1C(=O)N(Cc2ccc(-c3ccsc3)cc2)c2ccc(OC(F)(F)F)cc21`, the inhibition was -5.5%. The same measure for `CC(=O)C1(C(=O)Nc2nccs2)CC(c2ccccc2C(F)(F)F)=NO1` (stereo not given): -4.24%; for `C=C1C(C(C)C)N(C)C2=NC(c3ccccc3)CC(=O)N12` (stereo not given): -2.56%. The same measure for `O=C(/C=C/c1c(Cl)cccc1Cl)NCc1ccccc1`: 3.49%. The result for `COc1ccc(C(CNC(=O)c2cc(S(=O)(=O)Nc3cccc(C)c3)ccc2C)N2CCCC2)cc1` (stereo not given) reads 11% (active); that for `CC1CCN(c2ccc(C(=O)O)cc2NS(=O)(=O)c2ccc(Br)s2)CC1`, 2.88%; that for `COC(=O)NNC1=CC(=O)CC(C)(C)C1`, -1.76%.

For the compound `COCCNC(=O)C(c1ccc(C)cc1)N(C(=O)CCC(=O)Nc1ccccn1)c1cccc(C)c1` (stereo not given), the inhibition was 5.63%.

Turning to `OC(CNCC1CCCO1)Cn1c2ccc(Br)cc2c2cc(Br)ccc21` (stereo not given), the inhibition was 9.98% (active). The result for `COC(=O)C1CN(CC(C)C)CCS(=O)(=O)N1Cc1ccc(C)cc1` (stereo not given) reads 2.01%; that for `CCOC(=O)N1CCC(NC(=O)Cc2cn(C)c3ccccc23)CC1`, 2.53%; that for `O=c1c2ccccc2c(-c2ccccc2)nn1Cc1ccccc1`, 12.3% (active). The same measure for `CCCCOCCCNC(=O)C[C@H]1C[C@@]2(C(=O)OC)C(=C[C@H](COCc3ccccc3)O[C@@H]2C)N(Cc2cccc3ccccc23)C1=O`: 2.09%; for `COc1cccc(N2CCN(CC(=O)N(C)Cc3ccc(F)cc3)CC2)c1`: 0.54%; for `C=C(C)C#CC(Cc1ccccc1)N(CC1CC1)/C(N)=N/C(=O)OCc1ccccc1` (stereo not given): -163%. The result for `Nn1c(SCC(=O)Nc2cccc3ccccc23)nnc1-c1cc(-c2ccc(F)cc2)n[nH]1` reads -1.09%; that for `Cc1nc(CNc2ncnc3ccc(-c4ccc5c(c4)OCO5)cc23)cs1`, -104%; that for `O=C(CSc1ncn[nH]1)N/N=C/c1ccc(F)cc1`, 9.55% (active). Take `COc1ccc2c(C(C)c3ccc(N)cc3)cn(C)c2c1` (stereo not given): the inhibition was 3.03%.

Regarding `CN(CC(=O)NC1CCCCC1)S(=O)(=O)c1cccc2cccnc12`, the inhibition was -1.31%. As to `COc1ccc(-c2ccc(CNCCCN3CCOCC3)o2)cc1Cl`, the inhibition was 1.38%. The result for `Nc1[nH]c(/C=C2/CCCCC2n2[nH]c(=O)n(-c3ccccc3)c2=O)c(Cc2ccccc2)[n+]1Cc1ccccc1` (stereo not given) reads -3.57%; that for `Clc1ccc(-n2c(COc3ccccc3)nnc2SCc2nc3ccccc3[nH]2)cc1`, -0.91%. The same measure for `COc1ccc(CSc2nnc(-c3cccc(C)c3)n2C)cc1`: 1%; for `O=C(CSc1ncn[nH]1)Nc1nsc(-c2ccccc2)n1`: -3.65%. For `COC(=O)[C@]12C[C@H](CC(=O)NCc3ccccc3)C(=O)N(CCc3ccc(OC)c(OC)c3)C1=C[C@H](C(C)(C)C)O[C@@H]2C`, the inhibition is 1.65%. Turning to `CCC(C)CN1C(=O)CSCC1(C)C(=O)NCc1ccccc1` (stereo not given), the inhibition was 3.07%. The same measure for `Fc1ccc2nc(COCc3nc4ccc(F)cc4[nH]3)[nH]c2c1`: -0.44%. In the case of `CCCCn1c(CN2CCN(CCO)CC2)nc2ccccc21`, the inhibition is 0.96%. Turning to `O=C(C1CCCN1S(=O)(=O)c1ccccc1)N1CCc2ccccc2C1` (stereo not given), the inhibition is -1.86%. With `Cc1ccc(-c2cn(S(=O)(=O)c3cccc([N+](=O)[O-])c3)nc2N)cc1`, the inhibition was 11.4% (active).

With `C[C@@H]1CN([C@H](C)CO)C(=O)CCCn2nncc2CO[C@@H]1CN(C)C(=O)OCc1ccccc1`, the inhibition was 5.09%. The result for `Cc1cccc(C)c1NC(=O)CN1C(=O)C(C)Oc2ccccc21` (stereo not given) reads 1.55%; that for `O=c1c2ccccc2c(-c2ccccc2)nn1-c1ccccn1`, 2.78%.

On to `C=CCn1c(SCC(N)=O)nnc1-c1ccccc1OC`, for which the inhibition is 1.51%. Consider `C=CCN1C(=O)[C@@H](CC(=O)NCCCOCCCC)[C@]2(C(=O)OCC)CCCCC/C=C/12`, for which the inhibition was -1.4%. Turning to `CN(C)/C=C(/C(=O)c1ccccc1Cl)S(C)(=O)=O`, the inhibition was -0.96%.

`Cc1nc2ccc(NC(=O)c3cccc(S(=O)(=O)N4CCOCC4)c3)cc2s1`: the inhibition was 14% (active). The result for `N[C@@H](Cc1ccccc1)C(=O)N1CCC[C@@H]1C(=O)N1CCC2CCN(S(=O)(=O)c3ccccc3)CC21` (stereo not given in full) reads 1.45%; that for `Cc1ccc(CSc2nnc(SCC(=O)NN=Cc3cc(Br)ccc3F)s2)cc1`, 1.18%; that for `CN1c2ccc(C=O)c3c(C=O)ccc(c23)N(C)C1(C)C`, -156%. In the case of `Cc1ccc(C)c(-n2c(SCC(=O)O)nc3sc4c(c3c2=O)CCCC4)c1`, the inhibition was 1.35%. The same measure for `COC(=O)c1cc(S(=O)(=O)N2CCN(c3ccccc3C)CC2)cn1C`: -2.77%; for `Cc1ccc(C(=O)N(Cc2ccccn2)CC2CCCO2)cc1` (stereo not given): 0.65%.

Consider `C=CCN1C(=O)[C@H](CC(=O)NCCCN2CCCC2=O)[C@@]2(C(=O)OCC)CCCC=C12`, for which the inhibition is -1.95%. The result for `N#C[C@]1(S(=O)(=O)c2ccccc2)C[C@@H]2ON=C(c3cccc(Br)c3)[C@@H]2C1` reads 9.78% (active); that for `O=C(C1CCN(S(=O)(=O)c2ccccc2)CC1)N1CCN(C2CCCCC2)CC1`, -0.77%; that for `CC(C)N1CCCCC(NC(=O)c2ccc3ccccc3c2)C1=O` (stereo not given), -1.22%.

Take `C=CS(=O)(=O)N(Cc1nnn(Cc2ccccc2)c1Br)[C@H](C(=O)OC)C(C)C`: the inhibition was 2.5%. With `Cc1ccc(NC(=S)N(Cc2ccco2)C(C)c2cccs2)cc1` (stereo not given), the inhibition is 9.84% (active). `COc1ccc(/C=C2\N=C3CCCN3C2=O)cc1`: the inhibition is 10.5% (active).

As to `O=C(CSc1nnc(-c2ccccc2)n1Cc1ccco1)Nc1ccccc1-c1ccccc1`, the inhibition is 8.54%.

Take `CNC(=O)n1ccc(C(=O)N2CCCCC2)n1`: the inhibition was 9.53% (active).

For the compound `CCOc1ccc(Oc2c(Cl)cnn(-c3ccc(C)cc3)c2=O)cc1`, the inhibition was -4.67%.
